# This is a sample that favours compounds with a hit; in the whole collection about 2.6% have one here.
# TLR4-MyD88 BLA: inhibitors of human TLR4-MyD88 binding. O00206+Q99836. HeLa CL3-4 TLR4/MyD88 BLA complementation, FRET ratio. inhibition, % at 8.4 µM. 200,000 tested, 0.18% active. AID 861; in the data active = inhibition above about 25%;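 also: 0% = vehicle and 100% = reference inhibitor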
# TLR9-MyD88 inh: blocks human TLR9 binding to MyD88 | CHO BLA complementation TLR9-MyD88, CCF4 FRET ratio | inhibition, % at 4.98 µM | 340,000 tested, 0.21% active | AID 504734 | Q9NR96+Q99836;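 active = inhibition above the mean over all tested compounds plus 3 SD, cut at about 21% in these data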;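 also: 0% = DMSO only wells and 100% = clavulanate BLA inhibitor control wells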
# NOD2 RIPK2 PPI: inhibitors of human NOD2-RIPK2 interaction; inhibition, % at 4.98 µM; AID 624267; 360,000 tested, 0.38% active; CHO BLA complementation NOD2-RIPK2, CCF4 ratio; O43353; in the data active = inhibition above about 21%;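 also: 0% = vehicle only and 100% = reference blocker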
# PRMT1 inh: inhibitors of human PRMT1 | Q99873 | recombinant PRMT1, activity-based probe fluorescence polarization | inhibition, % at 2.79 µM | 370,000 tested, 1.3% active;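 active = inhibition above about 21% made by adding two undisclosed values, limit read from the data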
# Exocytosis inh: lytic granule exocytosis inhibition; TALL-104 LAMP-1 surface exposure, flow cytometry; cells stimulated with thapsigargin and PMA; inhibition, % at 10 µM; 360,000 tested, 0.66% active; AID 651702;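 active = inhibition above about 55%, limit read from the data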
# ABHD5-PLIN5 inh: ABHD5-PLIN5 protein interaction inhibition. Q00G26+Q8WTS1. Split G. princeps luciferase complementation, luminescence, 4 h. inhibition, % at 4 µM. 360,000 tested, 0.78% active;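 active = inhibition above the mean inhibition across every tested compound plus 3 SD, cut at about 22% in these data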;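 also: 0% = DMSO only wells and the 100% control is not disclosed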
# TLR4-MyD88 conf: TLR4-MyD88 interaction inhibition confirmed; shares compounds with TLR4-MyD88 BLA; HeLa CL3-4 BLA complementation, CCF4 FRET ratio; inhibition, % at 8.4 µM; 350 tested, 50% active;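 active = mean inhibition across three repeat runs above about 25% carried over from the earlier screen, limit read from the data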;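 also: plate controls were DMSO only for no effect and clavulanic acid blocking BLA at full dose for full effect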
# BLA inh HeLa: inhibits beta-lactamase activity, counter-screen to TLR4-MyD88 binding inhibitors. shares compounds with TLR4-MyD88 BLA. 350 tested, 63% active. inhibition, % at 8.4 µM. HeLa BLA reporter, CCF4 FRET ratio;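 active = mean inhibition over three repeats above about 26% taken from the earlier screen, limit read from the data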;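 also: HeLa cells stably expressing beta-lactamase reporter as counterscreen for TLR4-MyD88 inhibitors; 0% = DMSO and 100% = clavulanic acid full inhibition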
# Numbers without * were called inactive; nt = not tested or not shown.
SMILES,TLR4-MyD88 BLA,TLR9-MyD88 inh,NOD2 RIPK2 PPI,PRMT1 inh,Exocytosis inh,ABHD5-PLIN5 inh,TLR4-MyD88 conf,BLA inh HeLa
O=C1c2cccc3c([N+](=O)[O-])ccc(c23)C(=O)N1c1nccs1,92.9*,79.1*,88.7*,8.5,84.8*,10.7,91.9*,113.9*
O=C(CC1Sc2ccccc2NC1=O)NNc1ccc(Cl)cc1Cl (configuration not stated),nt,8.0,-1.0,7.9,0.2,2.8,nt,nt
Cn1c(-c2ccc(C=O)s2)nc2c3ccccc3c3ccccc3c21,47.4*,0.5,8.3,-0.9,45.4,-56.1,39.9*,61.4*
O=C(Cn1ncc(Cl)c(Cl)c1=O)N1CCc2ccccc21,27.0*,14.2,20.8,-1.0,0.0,5.5,24.4,4.7
Cc1ccc(C(=O)N2CCC[C@@H]2C(=O)N2CCC[C@H]2C(=O)NCc2ccccc2)cc1C,nt,nt,nt,1.0,nt,nt,nt,nt
N#Cc1sc2nc(-c3cccs3)cc(-c3ccc(F)cc3)c2c1N,26.2*,26.1*,12.1,12.7,-2.8,-7.4,38.9*,62.5*
COCc1cc(N2CCN(C(=O)OC(C)(C)C)C[C@H]2C)ccc1N1C[C@@H](C)O[C@@H](C)C1,nt,nt,nt,3.7,nt,nt,nt,nt
CCCCCCCCN1C(=O)[C@@H](CC(=O)N2CCN(C(=O)C3CC3)CC2)C[C@@]2(C(=O)OC)C1=C[C@H](C1CCCC1)O[C@@H]2C,nt,nt,nt,-0.4,nt,nt,nt,nt
Cc1cccc2cc(C#N)c(NCCNC(=O)NC3CCCCC3)nc12,25.3*,-1.9,-10.2,8.2,0.1,1.5,-10.6,-2.9
O=C(NCCCc1ccccc1)c1ccccc1,26.3*,-1.6,-11.3,-0.5,-0.3,-0.4,-9.4,-3.1
O=C(N/N=C/c1ccc(C(F)(F)F)cc1)c1ccc(O)cc1,13.4,-7.8,0.4,3.7,-6.0,1.9,nt,nt
CC(O)CN(Cc1cccc(Cl)c1)CC(C)O (configuration not stated),27.7*,8.3,-2.6,-2.8,-1.6,0.9,-4.7,3.7
CC1CCN(C(=O)c2[nH]cnc2C(=O)N(C)CCO)CC1,nt,nt,nt,6.4,nt,nt,nt,nt
COc1cccc(-c2cc(C(F)(F)F)c3c(N)c(C#N)sc3n2)c1,27.0*,nt,nt,nt,nt,nt,19.8,49.0*
Cc1noc(C)c1COC(=O)c1cnc(Cl)c(Cl)c1,25.8*,-1.6,-8.7,3.7,-0.6,2.6,19.2,5.0
Cc1ccc(NC(=O)CSC2=Nc3ccccc3C3CC=NN23)c(C)c1 (configuration not stated),-5.5,-8.5,7.7,8.0,3.0,-14.3,nt,nt
Cc1ccc(-c2noc(CCC(=O)NCCCN3CCN(c4ccc(F)cc4)CC3)n2)cc1,7.1,5.8,-8.6,-2.2,-0.3,9.7,nt,nt
COc1ccc(N=C2S/C(=C\c3ccc(C)o3)C(=O)N2CC(C)C)cc1,2.1,-2.8,-7.2,0.0,9.0,1.1,nt,nt
Cc1cc(C)n(CCC(=O)Nc2ccc(-c3ccno3)cc2)n1,nt,2.8,-2.1,-1.6,-0.8,2.5,nt,nt
CCCCn1nc(-c2ccccc2)c2nc3ccccc3nc21,49.1*,nt,nt,nt,nt,nt,46.8*,49.5*
O=C1/C(=C/c2ccc([N+](=O)[O-])cc2)Oc2cc(O)ccc21,nt,-8.1,-3.5,-0.8,0.6,-0.5,nt,nt
O=C(CN1CCCCCC1)NN(Cc1ccccc1)c1ccccc1,nt,-6.5,-10.4,0.6,-6.5,-5.5,nt,nt
CN(C)c1ccc(/C=C/c2cc[n+](C)cc2)cc1,26.3*,3.3,0.6,1.2,-4.8,7.8,10.7,20.9
CN(C)c1ccc(/C=N/N=C/c2ccccc2O)cc1,37.5*,19.8,-6.0,0.6,18.1,1.2,57.5*,52.7*
O=C(CCN1CCOCC1)Nc1ccc2c(c1)CCC2,25.1*,0.0,-4.0,-1.4,3.3,-0.3,-0.7,4.0
SMILES,TLR4-MyD88 BLA,TLR9-MyD88 inh,NOD2 RIPK2 PPI,PRMT1 inh,Exocytosis inh,ABHD5-PLIN5 inh,TLR4-MyD88 conf,BLA inh HeLa
O=C(Nc1ccc2oc(-c3cccnc3)nc2c1)c1ccc([N+](=O)[O-])o1,29.9*,4.4,-0.2,-1.1,-0.7,0.9,15.7,8.4
NS(=O)(=O)c1ccc(CNC(=O)c2ccc(C(=O)c3ccccc3)cc2)cc1,nt,-0.2,-0.8,2.1,-2.7,2.7,nt,nt
Cc1ccc(C(=O)N2CCC(Oc3cccnc3)CC2)c(C)c1,nt,nt,nt,3.2,nt,nt,nt,nt
CC(=O)C1=NN(c2ccccc2)C(c2cccs2)N1c1ccccc1 (configuration not stated),26.8*,nt,nt,nt,nt,nt,5.4,14.5
O=C(N[C@H](C(=O)N1CCC[C@H]1C(=O)NC1CCCC1)c1ccccc1)c1ccc(Cl)cc1Cl,nt,nt,nt,-0.4,nt,nt,nt,nt
OCCCc1nc2n(n1)C(c1ccccc1Cl)C=C(c1cccs1)N2 (configuration not stated),32.2*,50.6*,71.8*,nt,1.7,8.8,19.4,51.6*
CC1CCN(Cc2ccc(-c3nn[nH]n3)cc2)CC1,27.0*,-19.0,-1.9,-1.6,-1.0,2.6,-4.7,4.2
O=[N+]([O-])c1ccc(N/N=C/c2cn(-c3ccccc3)nc2-c2ccccc2)cc1,37.7*,14.2,9.6,-3.9,-3.0,5.8,37.6*,74.6*
CCOc1cc(CNCCCN2CCOCC2)cc(Cl)c1OCC(=O)NC(C)(C)C,nt,-12.8,-8.9,0.1,30.6,-5.7,nt,nt
COc1ccccc1N1CCN(C2CC(=O)N(c3cccc(Br)c3)C2=O)CC1 (configuration not stated),nt,-0.5,-1.1,12.6,-3.0,-0.8,nt,nt
COc1ccc(NC(=O)CC2SC3=NCCN3C2=O)cc1 (configuration not stated),4.8,-8.4,-7.3,-1.4,-1.2,0.9,nt,nt
CN(C)C=Nc1c(Br)cc(Br)c2nonc12,25.2*,6.2,-1.4,0.4,2.5,-26.0,21.2,35.4*
CCOC(=O)c1c2ccc(OCC(=O)N/N=C/c3ccc(Cl)cc3)cc2n2ccccc12,51.6*,nt,nt,11.2,nt,nt,54.4*,34.0*
Cn1nc(-c2ccccc2)c2nc3ccccc3nc21,28.1*,8.6,15.7,-1.4,-0.6,-7.3,22.1,44.0*
COc1ccc2cc(C3=CC(=O)CC(C)(C)C3=O)ccc2c1,nt,1.4,-5.0,1.6,-1.2,4.5,nt,nt

# Screening results as filed in PubChem.
